The record followed here is PubChem BioAssay (NCI).

Some test systems named below: RPMI-8226 leukemia; OVCAR-8 ovarian; OVCAR-5 ovarian; OVCAR-4 ovarian; SK-OV-3 ovarian; OVCAR-3 ovarian; HS 578T breast; NCI/ADR-RES ovarian; IGROV1 ovarian.
What all share (assay): NCI-60 one-dose screen, 48 h (100 = growth as untreated, 0 = no growth, -100 = all killed)
What all share (conditions): 10 µM unless noted

The panel holds about 83,000 compounds, 20% with a hit somewhere; the sample as a whole holds those more often.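 Note: values are percent growth. 100 is the growth of untreated cells, values between 100 and 0 indicate rising inhibition; between -100 and 0 indicates cell death.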 Unmarked numbers belong to inactive results. The source made the active and inactive calls. The calls were made as follows: active = growth percent below 10; inactive = the rest.

`N#Cc1ccc(N2Cc3ccccc3OC3=C2C(=O)c2c(O)ccc(O)c2C3=O)cc1`: the growth in the assay with RPMI-8226 leukemia is 5.99% (active); with OVCAR-8 ovarian it was 3.86% (active); in the assay on OVCAR-5 ovarian it was -1.88% (active); in the assay on OVCAR-4 ovarian, -43.4% (active); in the assay on SK-OV-3 ovarian, 63.8%; in the assay on OVCAR-3 ovarian, -93.2% (active). Further, the growth was -14.4% (active) in the assay on HS 578T breast and 19.7% in the assay on NCI/ADR-RES ovarian.
On to `C=C1CCC2C3(C)COC(c4ccccc4)OC3CCC2(C)C1/C=C/C1=CCOC1=O` (configuration not stated), for which the growth was -36.8% (active) in the assay on RPMI-8226 leukemia; 32.9% in the assay on OVCAR-8 ovarian; 78.7% in the assay with OVCAR-5 ovarian; 50% with OVCAR-4 ovarian; 72.4% with SK-OV-3 ovarian; 30.6% in the assay with IGROV1 ovarian. Further, in the assay with NCI/ADR-RES ovarian, the growth was 26.2%.
As for `COC1=C(OC)C(=O)C(CCCCCCCCCC[P+](c2ccccc2)(c2ccccc2)c2ccccc2)=C(C)C1=O`, the growth in the assay on RPMI-8226 leukemia is -62.5% (active); in the assay with OVCAR-8 ovarian, -48.3% (active); in the assay on OVCAR-5 ovarian, 3.19% (active); in the assay with OVCAR-4 ovarian it was 2.19% (active); in the assay on SK-OV-3 ovarian it was -40% (active); in the assay with IGROV1 ovarian, -31.6% (active). For the same compound, the figures for the growth with OVCAR-3 ovarian, in the assay on HS 578T breast and with NCI/ADR-RES ovarian were -34.2% (active), -58.9% (active) and 60.7%, respectively.
In the case of `Cc1c(C(N)=O)sc2c1c(=O)n(Cc1ccccc1)c1nnc(Nc3ccccc3)n21`, the growth was 148% with RPMI-8226 leukemia; 89.2% in the assay on OVCAR-8 ovarian; 104% in the assay with OVCAR-5 ovarian; 117% with OVCAR-4 ovarian; 99.1% in the assay on SK-OV-3 ovarian; 104% in the assay with IGROV1 ovarian. Besides, the growth in the assay with OVCAR-3 ovarian is 115%; in the assay with NCI/ADR-RES ovarian, 103%.
On to `O=C(c1ccccc1)c1c(/C=C/c2ccccc2)c2ccccc2[nH]c1=O`, for which the growth in the assay on RPMI-8226 leukemia is 94.6%; in the assay with OVCAR-8 ovarian it was 90.9%; in the assay with OVCAR-5 ovarian, 90.4%; with OVCAR-4 ovarian, 97.7%; in the assay with SK-OV-3 ovarian, 102%; with IGROV1 ovarian, 95.4%. Also, the growth in the assay on OVCAR-3 ovarian was 97.6%; with HS 578T breast it was 88.7%; with NCI/ADR-RES ovarian, 97.5%.
As for `O=c1c2sc3ncccc3c2nnn1-c1ccccc1`, the growth was 99% with RPMI-8226 leukemia; 104% in the assay with OVCAR-8 ovarian; 101% in the assay with OVCAR-5 ovarian; 103% in the assay with OVCAR-4 ovarian; 105% in the assay on SK-OV-3 ovarian; 106% with IGROV1 ovarian. Further, the growth with OVCAR-3 ovarian is 112%; in the assay on HS 578T breast it was 108%; with NCI/ADR-RES ovarian, 107%.
As to `CCCCCCCC[C@@H](O)CC(=O)N[C@@H](CC(N)=O)C(=O)N[C@@H](CCC(N)=O)C(=O)N[C@@H](CC(=O)c1cc(C)cc(O)c1C(=O)c1c(O)cccc1O)CC(C)C`, the growth in the assay with RPMI-8226 leukemia is 10.9%; in the assay with OVCAR-8 ovarian, 47.6%; in the assay on OVCAR-5 ovarian, 39.9%; in the assay on OVCAR-4 ovarian, 41.1%; in the assay with SK-OV-3 ovarian, 63.4%; in the assay on IGROV1 ovarian, 15.1%. Moreover, the growth was -3.89% (active) in the assay on OVCAR-3 ovarian, 26.9% in the assay with HS 578T breast and 93.7% with NCI/ADR-RES ovarian.
As to `C=C1C(=O)O[C@H]2[C@H]1CC/C(COC(=O)NCc1ccccc1OC)=C\CC[C@@]1(C)O[C@@H]21`, the growth with RPMI-8226 leukemia is 25.7%; in the assay with OVCAR-8 ovarian it was 10.5%; with OVCAR-5 ovarian it was 73%; in the assay with OVCAR-4 ovarian, 41.7%; with SK-OV-3 ovarian it was 85.8%; with OVCAR-3 ovarian, -1.44% (active). Also, the growth is 40.1% in the assay on HS 578T breast and 86% in the assay on NCI/ADR-RES ovarian.
As for `COc1ccc(-c2cnoc2-c2ccc(OC)cc2O)cc1`, the growth in the assay with RPMI-8226 leukemia is 49.6%; with OVCAR-8 ovarian, 51.4%; in the assay on OVCAR-5 ovarian, 64.1%; in the assay on OVCAR-4 ovarian it was 75.1%; in the assay with SK-OV-3 ovarian, 30%; with IGROV1 ovarian it was 51.6%. Further, the growth in the assay on OVCAR-3 ovarian was -11.3% (active); with HS 578T breast, -7.48% (active); in the assay on NCI/ADR-RES ovarian it was -21% (active).
Regarding `O=Nc1c(-c2cccc([N+](=O)[O-])c2)nc2ncccn12`, the growth in the assay with RPMI-8226 leukemia was -30.7% (active); with OVCAR-8 ovarian, 81.1%; with OVCAR-5 ovarian, 93.5%; in the assay on OVCAR-4 ovarian it was 86.5%; in the assay on SK-OV-3 ovarian, 101%; in the assay with IGROV1 ovarian it was 40.5%. Besides, the growth with OVCAR-3 ovarian is 44.9%; with HS 578T breast, 107%; with NCI/ADR-RES ovarian it was 97.5%.
As to `O=c1ccn(C2CC(O)C(O)C(CO)O2)c(=O)[nH]1` (configuration not stated), the growth is 85.7% with RPMI-8226 leukemia; 116% in the assay with OVCAR-8 ovarian; 108% in the assay on OVCAR-5 ovarian; 108% in the assay on OVCAR-4 ovarian; 114% in the assay with SK-OV-3 ovarian; 118% with IGROV1 ovarian. In addition, the growth in the assay on OVCAR-3 ovarian was 123%; in the assay with HS 578T breast, 120%; in the assay on NCI/ADR-RES ovarian it was 113%.
On to `COc1cc(Nc2nc(N[C@H]3CCCC[C@@H]3N)nc3cc[nH]c(=O)c23)cc(OC)c1`, for which the growth is 25% in the assay with RPMI-8226 leukemia; 14.5% with OVCAR-8 ovarian; 22.2% with OVCAR-5 ovarian; 24.1% with SK-OV-3 ovarian; 8.81% (active) with IGROV1 ovarian; 70.4% with OVCAR-3 ovarian. Besides, the growth with HS 578T breast was 53.6%; with NCI/ADR-RES ovarian, 100%.
On to `COc1ccc(Nc2[nH]n3c(=O)cc(-c4ccccc4)nc3c2C(=O)Nc2ccc(C)cc2)c(OC)c1`, for which the growth is 108% in the assay on RPMI-8226 leukemia; 92% with OVCAR-5 ovarian; 89.6% with OVCAR-4 ovarian; 91.2% in the assay on SK-OV-3 ovarian; 102% in the assay on IGROV1 ovarian; 98.7% with OVCAR-3 ovarian. The growth with HS 578T breast was 78.1%; in the assay with NCI/ADR-RES ovarian, 108%.
Consider `N#C/C(=C1C=C/C(=N/O)C(Cl)=C/1)c1ccc(Cl)cc1`, for which the growth in the assay with OVCAR-8 ovarian was 66.3%; with OVCAR-5 ovarian, 129%; in the assay with OVCAR-4 ovarian, 88.9%; in the assay with IGROV1 ovarian it was 45.4%; in the assay with OVCAR-3 ovarian it was 31.7%; with HS 578T breast, 87.7%. Besides, in the assay on NCI/ADR-RES ovarian, the growth is 63.1%.
`O=C(Nc1ccc2c(c1)OCCO2)C(=O)c1c[nH]c2ccccc12`: the growth was 21.6% with RPMI-8226 leukemia; 45.2% with OVCAR-5 ovarian; 51.2% with OVCAR-4 ovarian; 12.8% in the assay on SK-OV-3 ovarian; 44.5% with IGROV1 ovarian; -45.1% (active) in the assay on OVCAR-3 ovarian. In addition, the growth was 13.1% with HS 578T breast and -30.3% (active) with NCI/ADR-RES ovarian.
As for `ClC(Cl)c1nc(-c2ccccc2)nc2cc(-c3ccccc3)nn12`, the growth with RPMI-8226 leukemia was 17.3%; in the assay with OVCAR-5 ovarian it was 121%; in the assay with OVCAR-4 ovarian it was 63.4%; in the assay with IGROV1 ovarian, 67%; in the assay with OVCAR-3 ovarian, -9.5% (active); with HS 578T breast it was 63%. In the assay on NCI/ADR-RES ovarian, the growth is 54.6%.
